Targets with a hit are over-represented here; the source holds about 7,900 in all. About 0.6% of all pairs of compound and target were hits.
Compound: C[C@@H]1COCCN1C2=NC(=NC(=C2)C3(CC3)S(=O)(=O)C)C4=C5C=CNC5=CC=C4
Assay: log2 fold change, soluble protein after heating vs DMSO (PISA); higher = thermal stabilisation; K562 cells, 10 uM, 30 min; active = over 0.2 and 3.5 SD of the protein, either way, in both replicates (recomputed)
Procedure, shortened: (§1)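 K562 cells at 2×10^6 cells/mL were treated for 30 min with 10 μM compound, and aliquots were heated for 3 min over 48°C-58°C before pooling. Extraction used PBS with 0.5% NP-40 at 4°C, and soluble protein was the supernatant after 21,000xg for 90 min, measured by TMTpro 16plex LC-MS/MS with channel sums equalised. Thermal stability values, relative to control samples and from duplicates, are log2 fold changes.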

Sequence of UniProt Q16740 (Q16740 whole entry, looked up): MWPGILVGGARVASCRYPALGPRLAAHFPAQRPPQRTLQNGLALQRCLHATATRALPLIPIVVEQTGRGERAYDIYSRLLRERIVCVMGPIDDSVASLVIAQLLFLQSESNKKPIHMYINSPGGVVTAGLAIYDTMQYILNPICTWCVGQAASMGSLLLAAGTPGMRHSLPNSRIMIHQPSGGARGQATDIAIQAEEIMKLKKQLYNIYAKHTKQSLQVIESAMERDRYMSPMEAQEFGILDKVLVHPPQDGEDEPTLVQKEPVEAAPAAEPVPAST
Sequence of UniProt Q9P0B6 (Q9P0B6 whole entry, looked up): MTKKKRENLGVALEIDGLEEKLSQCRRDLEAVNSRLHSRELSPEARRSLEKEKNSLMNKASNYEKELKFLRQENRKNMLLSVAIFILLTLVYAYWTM
Sequence of UniProt Q5T6V5 (Q5T6V5 whole entry, looked up): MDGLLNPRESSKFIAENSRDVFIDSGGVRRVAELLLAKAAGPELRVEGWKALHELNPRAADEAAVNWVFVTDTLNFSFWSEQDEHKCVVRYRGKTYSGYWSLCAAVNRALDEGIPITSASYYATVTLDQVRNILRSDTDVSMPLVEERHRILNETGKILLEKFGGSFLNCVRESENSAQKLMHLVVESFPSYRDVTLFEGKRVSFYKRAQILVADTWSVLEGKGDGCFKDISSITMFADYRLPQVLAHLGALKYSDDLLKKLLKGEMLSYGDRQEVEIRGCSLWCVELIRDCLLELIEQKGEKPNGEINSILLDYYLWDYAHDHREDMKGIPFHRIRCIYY
Sequence of UniProt O95319 (O95319 whole entry, looked up): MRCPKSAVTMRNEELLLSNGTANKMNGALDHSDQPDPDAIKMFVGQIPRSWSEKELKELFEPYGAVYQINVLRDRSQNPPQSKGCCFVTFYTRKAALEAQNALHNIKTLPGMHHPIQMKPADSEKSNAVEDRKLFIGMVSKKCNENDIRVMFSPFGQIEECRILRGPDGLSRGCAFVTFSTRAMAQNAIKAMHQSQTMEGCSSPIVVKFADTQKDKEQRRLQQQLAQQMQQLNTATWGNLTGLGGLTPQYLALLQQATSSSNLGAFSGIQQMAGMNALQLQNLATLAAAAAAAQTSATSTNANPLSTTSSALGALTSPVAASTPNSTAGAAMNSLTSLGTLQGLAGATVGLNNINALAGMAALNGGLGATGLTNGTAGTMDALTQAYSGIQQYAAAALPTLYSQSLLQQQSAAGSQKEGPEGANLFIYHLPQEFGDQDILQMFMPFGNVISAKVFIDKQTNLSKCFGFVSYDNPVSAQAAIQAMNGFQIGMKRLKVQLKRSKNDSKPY
Sequence of UniProt Q96RR4 (Q96RR4 whole entry, looked up): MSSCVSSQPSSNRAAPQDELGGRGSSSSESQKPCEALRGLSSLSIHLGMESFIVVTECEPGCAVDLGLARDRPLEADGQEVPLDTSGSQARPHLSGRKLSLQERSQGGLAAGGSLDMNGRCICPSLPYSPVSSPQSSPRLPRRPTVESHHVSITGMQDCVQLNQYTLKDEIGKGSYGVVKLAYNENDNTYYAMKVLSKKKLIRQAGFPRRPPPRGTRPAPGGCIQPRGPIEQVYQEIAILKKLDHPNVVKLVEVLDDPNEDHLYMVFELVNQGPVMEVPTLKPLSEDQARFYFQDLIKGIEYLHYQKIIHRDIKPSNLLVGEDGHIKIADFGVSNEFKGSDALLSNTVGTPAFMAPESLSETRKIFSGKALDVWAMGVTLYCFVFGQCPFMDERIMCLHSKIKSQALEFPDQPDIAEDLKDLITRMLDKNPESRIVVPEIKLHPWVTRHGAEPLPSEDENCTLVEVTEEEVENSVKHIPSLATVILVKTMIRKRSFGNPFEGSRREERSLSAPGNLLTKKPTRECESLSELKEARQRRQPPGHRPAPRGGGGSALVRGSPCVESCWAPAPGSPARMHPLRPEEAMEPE
Sequence of UniProt P33240 (P33240 whole entry, looked up): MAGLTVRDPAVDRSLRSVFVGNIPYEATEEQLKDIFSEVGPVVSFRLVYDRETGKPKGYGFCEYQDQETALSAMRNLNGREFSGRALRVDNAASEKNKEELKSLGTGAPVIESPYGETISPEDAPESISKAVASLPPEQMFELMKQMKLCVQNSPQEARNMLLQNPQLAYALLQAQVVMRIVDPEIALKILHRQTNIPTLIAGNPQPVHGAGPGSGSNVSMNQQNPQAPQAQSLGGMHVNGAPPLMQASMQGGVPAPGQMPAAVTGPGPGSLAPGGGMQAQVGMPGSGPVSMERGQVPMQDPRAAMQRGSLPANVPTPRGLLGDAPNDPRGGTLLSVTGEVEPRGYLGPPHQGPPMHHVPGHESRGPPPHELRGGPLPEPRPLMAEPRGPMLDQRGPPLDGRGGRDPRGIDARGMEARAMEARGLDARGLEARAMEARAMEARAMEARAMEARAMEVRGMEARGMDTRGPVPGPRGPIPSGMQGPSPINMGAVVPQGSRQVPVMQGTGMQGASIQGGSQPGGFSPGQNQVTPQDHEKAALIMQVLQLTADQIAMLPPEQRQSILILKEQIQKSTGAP
Sequence of UniProt Q00534 (Q00534 whole entry, looked up): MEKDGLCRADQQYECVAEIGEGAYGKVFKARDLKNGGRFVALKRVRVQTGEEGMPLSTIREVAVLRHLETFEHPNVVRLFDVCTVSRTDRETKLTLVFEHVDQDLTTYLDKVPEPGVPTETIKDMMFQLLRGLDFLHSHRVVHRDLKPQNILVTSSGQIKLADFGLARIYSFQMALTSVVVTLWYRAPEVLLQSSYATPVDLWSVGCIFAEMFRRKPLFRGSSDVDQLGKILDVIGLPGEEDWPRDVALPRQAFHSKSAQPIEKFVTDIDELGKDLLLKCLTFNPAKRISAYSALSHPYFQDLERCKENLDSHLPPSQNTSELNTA
Sequence of UniProt Q8WUX2 (Q8WUX2 whole entry, looked up): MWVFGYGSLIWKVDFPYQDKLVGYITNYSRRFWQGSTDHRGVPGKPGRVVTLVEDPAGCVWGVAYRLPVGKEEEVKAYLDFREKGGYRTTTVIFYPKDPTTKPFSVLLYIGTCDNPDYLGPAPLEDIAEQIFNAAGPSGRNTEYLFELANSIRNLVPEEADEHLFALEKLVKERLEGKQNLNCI
Sequence of UniProt Q96CF2 (Q96CF2 whole entry, looked up): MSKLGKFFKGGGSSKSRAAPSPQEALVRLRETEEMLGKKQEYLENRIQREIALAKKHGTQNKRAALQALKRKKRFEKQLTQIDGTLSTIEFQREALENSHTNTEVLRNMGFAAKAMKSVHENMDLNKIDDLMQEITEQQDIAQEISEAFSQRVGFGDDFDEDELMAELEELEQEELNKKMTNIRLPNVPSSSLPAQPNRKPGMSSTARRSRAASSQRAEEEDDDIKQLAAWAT
Sequence of UniProt P61024 (P61024 whole entry, looked up): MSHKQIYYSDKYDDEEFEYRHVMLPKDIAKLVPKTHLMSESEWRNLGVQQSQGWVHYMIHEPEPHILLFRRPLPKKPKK
Sequence of UniProt Q13137 (Q13137 whole entry, looked up): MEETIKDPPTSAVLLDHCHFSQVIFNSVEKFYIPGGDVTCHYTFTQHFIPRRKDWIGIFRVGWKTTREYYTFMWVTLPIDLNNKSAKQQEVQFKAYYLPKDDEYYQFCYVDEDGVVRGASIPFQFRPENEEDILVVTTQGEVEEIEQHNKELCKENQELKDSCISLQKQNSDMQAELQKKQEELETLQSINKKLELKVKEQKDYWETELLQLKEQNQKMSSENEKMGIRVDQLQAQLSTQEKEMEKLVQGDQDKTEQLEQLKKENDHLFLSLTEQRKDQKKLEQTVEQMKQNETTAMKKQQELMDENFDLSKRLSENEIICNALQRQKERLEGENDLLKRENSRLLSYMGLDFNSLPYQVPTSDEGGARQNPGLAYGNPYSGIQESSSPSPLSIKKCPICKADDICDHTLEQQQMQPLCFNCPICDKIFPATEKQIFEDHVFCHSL
Sequence of UniProt O75909 (O75909 whole entry, looked up): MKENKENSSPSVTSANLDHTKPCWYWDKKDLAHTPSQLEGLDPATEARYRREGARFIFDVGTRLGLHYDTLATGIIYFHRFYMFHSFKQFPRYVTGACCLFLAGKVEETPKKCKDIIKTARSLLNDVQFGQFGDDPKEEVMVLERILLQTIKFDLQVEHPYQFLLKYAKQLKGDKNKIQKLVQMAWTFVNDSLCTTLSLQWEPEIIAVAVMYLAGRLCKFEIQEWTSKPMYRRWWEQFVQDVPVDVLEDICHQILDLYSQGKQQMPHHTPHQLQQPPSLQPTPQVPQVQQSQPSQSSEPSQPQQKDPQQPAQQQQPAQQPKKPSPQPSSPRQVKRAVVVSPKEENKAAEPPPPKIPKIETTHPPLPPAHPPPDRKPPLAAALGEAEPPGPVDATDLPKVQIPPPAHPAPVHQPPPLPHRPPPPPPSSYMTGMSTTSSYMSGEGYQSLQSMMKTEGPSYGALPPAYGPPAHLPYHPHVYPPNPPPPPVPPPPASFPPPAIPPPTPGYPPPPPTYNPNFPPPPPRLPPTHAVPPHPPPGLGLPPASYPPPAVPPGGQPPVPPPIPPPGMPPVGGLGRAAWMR
Sequence of UniProt P16152 (P16152 whole entry, looked up): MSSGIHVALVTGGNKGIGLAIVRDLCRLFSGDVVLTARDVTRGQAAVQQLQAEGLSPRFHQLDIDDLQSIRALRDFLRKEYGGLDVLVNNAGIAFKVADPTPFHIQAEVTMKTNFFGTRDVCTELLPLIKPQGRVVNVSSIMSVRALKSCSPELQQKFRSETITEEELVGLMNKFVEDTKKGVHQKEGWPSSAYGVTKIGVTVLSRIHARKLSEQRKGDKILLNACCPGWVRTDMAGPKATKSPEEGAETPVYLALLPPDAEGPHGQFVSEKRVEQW
Sequence of UniProt P46109 (P46109 whole entry, looked up): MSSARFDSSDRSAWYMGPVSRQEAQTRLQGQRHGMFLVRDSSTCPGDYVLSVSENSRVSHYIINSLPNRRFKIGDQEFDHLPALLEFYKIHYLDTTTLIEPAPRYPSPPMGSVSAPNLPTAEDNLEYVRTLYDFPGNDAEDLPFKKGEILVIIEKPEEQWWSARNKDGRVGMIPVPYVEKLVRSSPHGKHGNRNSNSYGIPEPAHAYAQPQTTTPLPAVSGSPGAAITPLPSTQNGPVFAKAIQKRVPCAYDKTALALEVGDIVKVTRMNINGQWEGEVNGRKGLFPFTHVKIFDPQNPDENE

log2 fold change, inactive:
C9orf64 (UniProt Q5T6V5) 0.091
CELF2 isoform 3 (UniProt O95319) 0.006
CAMSAP1 isoform 3 (UniProt Q5T5Y3) 0.073
CNOT4 isoform 6 (UniProt O95628) 0.056
CSTF2 (UniProt P33240) 0.14
CBX5 (UniProt P45973) -0.037
CHD3 isoform 3 (UniProt Q12873) 0.068
CCDC9 (UniProt Q9Y3X0) -0.063
CHERP (UniProt Q8IWX8) 0.109
COQ9 (UniProt O75208) 0.03
CPQ (UniProt Q9Y646) -0.001
CD81 (UniProt P60033) 0.107
CDK6 (UniProt Q00534) -0.042
CHMP4C (UniProt Q96CF2) -0.256
CHAC2 (UniProt Q8WUX2) 0.021
CSNK2B (UniProt P67870) 0.049
CBR1 (UniProt P16152) 0.052
CRKL (UniProt P46109) 0.008
CHD4 isoform 2 (UniProt Q14839) 0.098
COA6 isoform 2 (UniProt Q5JTJ3) -0.07
CNDP2 (UniProt Q96KP4) 0.102
CETN2 (UniProt P41208) 0.066
CAMKK2 (UniProt Q96RR4) -0.045
CKS1B (UniProt P61024) 0.06
CHEK1 (UniProt O14757) 0.044
CLPP (UniProt Q16740) 0.058
CDK9 isoform 2 (UniProt P50750) -0.075
CHAMP1 (UniProt Q96JM3) 0.074
CCDC167 (UniProt Q9P0B6) 0.071
CALCOCO2 isoform 4 (UniProt Q13137) -0.106
CPSF3 (UniProt Q9UKF6) 0.013
CLASP2 isoform 3 (UniProt O75122) 0.044
CLSPN (UniProt Q9HAW4) -0.04
COMMD2 (UniProt Q86X83) 0.102
CLCN3 (UniProt P51790) 0.012
CCNK isoform 4 (UniProt O75909) 0.073

Compound: C[C@H](C1=CC=C(C=C1)C(=O)NC2=C3C=CNC3=NC=C2)N
Assay: as above
Procedure, shortened: as §1

log2 fold change, inactive:
C9orf64 (UniProt Q5T6V5) 0
CELF2 isoform 3 (UniProt O95319) -0.038
CAMSAP1 isoform 3 (UniProt Q5T5Y3) 0.041
CNOT4 isoform 6 (UniProt O95628) -0.076
CSTF2 (UniProt P33240) -0.042
CBX5 (UniProt P45973) -0.058
CHD3 isoform 3 (UniProt Q12873) 0.079
CCDC9 (UniProt Q9Y3X0) 0.105
CHERP (UniProt Q8IWX8) 0.009
COQ9 (UniProt O75208) -0.064
CPQ (UniProt Q9Y646) 0.049
CD81 (UniProt P60033) -0.232
CDK6 (UniProt Q00534) -0.004
CHMP4C (UniProt Q96CF2) -0.003
CHAC2 (UniProt Q8WUX2) -0.071
CSNK2B (UniProt P67870) -0.128
CBR1 (UniProt P16152) -0.163
CRKL (UniProt P46109) -0.045
CHD4 isoform 2 (UniProt Q14839) 0.057
COA6 isoform 2 (UniProt Q5JTJ3) -0.155
CNDP2 (UniProt Q96KP4) -0.067
CETN2 (UniProt P41208) 0.003
CAMKK2 (UniProt Q96RR4) -0.182
CKS1B (UniProt P61024) -0.051
CHEK1 (UniProt O14757) 0.049
CLPP (UniProt Q16740) -0.025
CDK9 isoform 2 (UniProt P50750) 0.189
CHAMP1 (UniProt Q96JM3) -0.071
CCDC167 (UniProt Q9P0B6) 0.135
CALCOCO2 isoform 4 (UniProt Q13137) 0.024
CPSF3 (UniProt Q9UKF6) -0.006
CLASP2 isoform 3 (UniProt O75122) -0.029
CLSPN (UniProt Q9HAW4) -0.046
COMMD2 (UniProt Q86X83) 0.037
CLCN3 (UniProt P51790) -0.003
CCNK isoform 4 (UniProt O75909) -0.042

— the supplement of paper PMC10849652
